Data taken from PubChem BioAssay AID504725 (Broad Institute, 2011).
Results with a measured potency or affinity are listed apart. Activity calls are given as the source filed them. How the calls were made is not given here.

target: KSHV LANA C-terminal domain (residues 932-1162) binding to LBS DNA (UniProt O40947); assay: KSHV LANA DNA-binding disruption – biochemical, fluorescence polarization, cherry-picked samples, dose response (AID 504725); settings: MBP-C-LANA / FAM-LBS DNA fluorescence polarization, percent change from plate compound-well median; series mostly up to 35 µM

outcome, inactive:
Cc1ccc(S(=O)(=O)Nc2ccc(Br)cc2C(NCC(=O)O)c2ccccc2)cc1 (stereo not drawn)
O=[N+]([O-])c1cc(-n2cnnn2)ccc1N1CCC(Cc2ccccc2)CC1
Cc1nc2c(=O)[nH]c(=S)[nH]c2[nH]c1=O
Cc1ccc(N(C)C(=O)C2CCCN2S(=O)(=O)c2ccc3c(c2)n(C)c(=O)c(=O)n3C)cc1 (stereo not drawn)
O=C1/C(=C/c2ccco2)SC(=S)N1c1cccnc1
CN(C)C(=O)c1ccc(NC(=O)COC(=O)C2(c3ccccc3)CCCC2)cc1
CCOC(=O)C(C)(C)N(Cc1ccccc1C)S(=O)(=O)c1ccc(Cl)c([N+](=O)[O-])c1
CN(CC(=O)Nc1ccc(N2CCOCC2)cc1)C(=O)CSc1ccc(Br)cc1
O=C(/C=C\c1ccccc1)Oc1cccc2cccnc12
CCC(=O)Nc1cccc(C(=O)/C=C/c2ccccc2)c1
CCc1sc(C(=O)NNC(=O)CNC(=O)c2ccccc2F)cc1C
CCCc1nc(SC)[nH]c(=O)c1C
CCOC(=O)C1=C(COC(=O)c2ccc([N+](=O)[O-])s2)NC(=O)NC1C (stereo not drawn)
CCc1noc(C)c1C(=O)NCCc1c[nH]c2ccccc12
CC(C)=C1C2C=CC1C(C(=O)Nc1cc(C)ccc1C)C2C(=O)O (stereo not drawn)
O=C(CCNc1ccc(Cc2ccncc2)cc1)c1cccc([N+](=O)[O-])c1
O=S(=O)(NCc1cccnc1)c1ccc(Cl)s1
O=C(CN1C(=O)NC2(CCCC2)C1=O)Nc1ccccc1-c1ccccc1
